PubChem BioAssay (Tox21)
Where “and” joins values, the source holds several entries; their conditions need not be identical. Equal values may be shown once. Results filed as inconclusive are left out. Entries that show only a call come without a potency. The source holds several records for some structures; these can differ, active in one and inactive in another. Calls of active or inactive are those of the source. Unless noted, calls come from the whole dose curve.

Experiments:
[1] = Nuclear factor erythroid 2-related factor 2/antioxidant responsive element (Nrf2/ARE) small molecule agonists: qHTS cell viability counter screen in human keratinocytes (AID 1919968; active = well fitted curve in the direction sought with a large enough effect in the repeat runs; an effect the other way counts as inactive or inconclusive; note: nearly all actives have a fitted effect of over 55% in size)
In short: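 CellTiter-Fluor fluorescence, read 1 h after reagent, gave viability in the same wells as the ARE-luciferase assay. KeratinoSens cells (1,500/well) had 23 h compound exposure at 37 C/5% CO2 following 5 h plating.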

[2] = Nuclear factor erythroid 2-related factor 2/antioxidant responsive element (Nrf2/ARE) small molecule agonists: luciferase reporter gene qHTS assay in human keratinocytes (AID 1919969); note: nearly all actives have a fitted effect of over 35% in size; note: potency is the fitted concentration of half-maximal effect
[3] = molecular target: Gonadotropin-releasing hormone receptor (Homo sapiens) (UniProt P30968); assay: Human gonadotropin-releasing hormone receptor (GnRHR) small molecule agonists, calcium flux assay in GnRHR-HEK293 cells (AID 1920063); note: nearly all actives have a fitted effect of over 35% in size
In short: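 Agonist mode: compounds at 15 concentrations, in triplicate, went onto calcium dye-loaded GnRHR-HEK293 cells. Intracellular calcium was then followed as 480/540 nm fluorescence at 1 s intervals over 3 min.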

[4] = molecular target: KiSS-1 receptor (Homo sapiens) (UniProt Q969F8); assay: Human kisspeptin (KISS1R) small molecule agonists, calcium flux assay in KISS1R-HEK293 cells (AID 1920064; active = well fitted curve in the direction sought with a large enough effect in the repeat runs; an effect the other way counts as inactive or inconclusive)
In short: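 Agonist mode: intracellular calcium rise tracked at 1 s intervals over 3 min (480/540 nm) immediately after compound addition to dye-loaded KISS1R-HEK293 stable cells. Each compound tested at 15 concentrations in triplicate.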

[5] = G protein-coupled receptor (GPCR) small molecule agonists, calcium flux assay: HEK293 wild type cell line counter screen (AID 1920065)
In short: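 Calcium flux counter screen: compound added in agonist mode at 15 concentrations in triplicate to dye-loaded parental HEK293 cells. Fluorescence (480/540) read kinetically for 3 min; ATP served as positive control.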

[6] = p53 small molecule agonists, cell-based qHTS assay with human liver microsomes: qHTS cell viability counter screen (AID 1963579); note: nearly all actives have a fitted effect of over 45% in size
In short: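 After the 460/530 nm beta-lactamase read, CellTiter-Glo was added to the same wells and luminescence measured after 30 min at room temperature, giving viability of p53RE-bla cells treated 16 h with compounds plus microsomes and NADPH.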

[7] = p53 small molecule agonists, cell-based qHTS assay with rat liver microsomes: qHTS cell viability counter screen (AID 1963580); note: nearly all actives have a fitted effect of over 45% in size
In short: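 After the beta-lactamase ratio was read, CellTiter-Glo was added to the same wells and luminescence measured at 30 min; cells had been treated 16 h at 37 C with compounds, rat liver microsomes and NADPH (0.5 mg/mL final each).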

[8] = p53 small molecule agonists, cell-based qHTS assay: qHTS cell viability counter screen (AID 1963581); note: nearly all actives have a fitted effect of over 45% in size; note: potency is the fitted concentration of half-maximal effect
In short: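 Counter screen read by CellTiter-Glo luminescence (ATP content, 30 min at room temperature), run in the same wells as the beta-lactamase reporter read. HCT-116 p53RE-bla cells saw compounds for 16 h at 37 C.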

[9] = p53 small molecule agonists, cell-based qHTS assay (AID 1963582; active = well fitted activation curve with a large enough effect in the signal ratio in the repeat runs, not every such curve was filed as active; the % refers to the signal ratio; note: potency is the fitted concentration of half-maximal effect)
In short: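 Read-out is beta-lactamase FRET fluorescence after 2 h at room temperature with LiveBLAzer B/G substrate. p53 response element-bla cells were treated 16 h at 37 C with compounds in DMSO, added 5 h after seeding.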

[10] = molecular target: 5-hydroxytryptamine receptor 2A (Homo sapiens) (UniProt P28223); assay: 5-hydroxytryptamine receptor 2A (HTR2A) small molecule antagonists, cell-based qHTS assay (AID 1963586); note: nearly all actives have a fitted effect of over 45% in size; note: potency is the fitted concentration of half-maximal effect
In short: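 CHO cells stably expressing human HTR2A were plated for 18 h at 37 C, then loaded with calcium dye for 1 h. Compounds were preincubated 5 min at room temperature before DOI (4 nM solution) was added. Kinetic fluorescence was read for 3 min.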

[11] = molecular target: 5-hydroxytryptamine receptor 2A (Homo sapiens) (UniProt P28223); assay: 5-hydroxytryptamine receptor 2A (HTR2A) small molecule agonists, cell-based qHTS assay (AID 1963587); note: nearly all actives have a fitted effect of over 30% in size
In short: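 CHO cells stably expressing human HTR2A, plated 18 h, loaded with calcium dye 1 h at 37 C. Agonist mode: compounds added and intracellular calcium fluorescence recorded kinetically for 2 min at 1 sec intervals.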

[12] = molecular target: Muscarinic acetylcholine receptor M1 (Homo sapiens) (UniProt P11229); assay: Cholinergic receptor muscarinic 1 (CHRM1) small molecule antagonists, cell-based qHTS assay (AID 1963588); note: nearly all actives have a fitted effect of over 40% in size; note: potency is the fitted concentration of half-maximal effect
In short: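 Compounds were tested at 15 concentrations in three independent runs. Dye-loaded CHRM1-CHO cells were exposed 5 min at room temperature before stimulation by acetylcholine added at 50nM. Intracellular calcium was read kinetically on FDSS for 3 min.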

[13] = molecular target: Muscarinic acetylcholine receptor M1 (Homo sapiens) (UniProt P11229); assay: Cholinergic receptor muscarinic 1 (CHRM1) small molecule agonists, cell-based qHTS assay (AID 1963589); note: nearly all actives have a fitted effect of over 35% in size
In short: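 Agonist-mode calcium-flux screen: compounds at 15 concentrations, three independent runs, were pin-transferred onto dye-loaded human CHRM1-CHO cells. Fluorescence was then recorded kinetically every second over minutes.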

[14] = molecular target: Beta-2 adrenergic receptor (Homo sapiens) (UniProt P07550); assay: Adrenergic beta2 receptor (ADRB2) small molecule antagonists, cell-based qHTS assay (AID 1963592); note: series mostly up to about 92 µM; nearly all actives have a fitted effect of over 50% in size
In short: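 Assay format: CHO-ADRB2 cells, 18-20hr seeding at 37C/5% CO2, then compound plus 1nM isoproterenol agonist mix for 0.5hr RT. Homogeneous time-resolved fluorescence cAMP detection after 1hr, expressed as 665/615 nm ratio.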

[15] = molecular target: Beta-2 adrenergic receptor (Homo sapiens) (UniProt P07550); assay: Adrenergic beta2 receptor (ADRB2) small molecule agonists, cell-based qHTS assay (AID 1963593);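 note: CHO cells stably overexpressing human ADRB2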
In short: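 CHO cells stably over-expressing ADRB2 were plated overnight at 37C, then dosed with compounds plus a stimulation mix containing 100uM IBMX and 25uM Ro-20-1724 for 0.5hr at room temperature. cAMP was measured by HTRF competition, 1hr.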

[16] = molecular target: D(2) dopamine receptor (Homo sapiens) (UniProt P14416); assay: Dopamine D2 receptor (DRD2) small molecule agonists, cell-based qHTS assay (AID 1963594); note: nearly all actives have a fitted effect of over 35% in size
In short: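 HEK293 cells stably expressing human DRD2, pre-treated with PDE inhibitor Ro20-1724 (0.1 mM final) and compound 10 min at room temperature, then stimulated with NKH477 (200nM […]) for 30 min. cAMP read by HTRF (665/620 nm).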

[17] = molecular target: D(2) dopamine receptor (Homo sapiens) (UniProt P14416); assay: Dopamine D2 receptor (DRD2) small molecule antagonists, cell-based qHTS assay (AID 1963595; active = well fitted inhibition curve with a large enough effect in the signal ratio in the repeat runs, with a control signal flat; the % refers to the signal ratio)
In short: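 Human DRD2 antagonist qHTS measuring cAMP by HTRF. The cells are exposed to compound for 10 min, then to NKH477 (200 nM) and quinpirole (12 nM) for 30 min at RT, with Ro20-1724 (0.1 mM) present throughout.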

[18] = cAMP Responsive Elements (CRE) small molecule agonists, cell-based qHTS assay (AID 1963590)
In short: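 Agonist mode: compound added to CRE-bla HEK 293T cells (2,000/well, 18 h after plating) for 3 h at 37 C/5% CO2. Reporter activity detected via FRET beta-lactamase substrate, 2 h room-temperature loading.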

[19] = cAMP Responsive Elements (CRE) small molecule antagonists, cell-based qHTS assay (AID 1963591; active = well fitted inhibition curve with a large enough effect in the signal ratio in the repeat runs, not every such curve was filed as active; the % refers to the signal ratio)
In short: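 Antagonist mode: compounds are added alongside the adenylyl cyclase activator NKH477 (0.25 uM final) to CRE-bla HEK293T cells for 3 h. LiveBLAzer FRET substrate, 2 h at room temperature, reports bla expression.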

[20] = p53 small molecule agonists, cell-based qHTS assay with rat liver microsomes (AID 1963578)
In short: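 Metabolic activation is supplied by rat liver microsomes with NADPH (each 0.5 mg/mL final). p53RE-bla cells incubate with compound 16 h at 37 C; reporter activity is measured by LiveBLAzer fluorescence.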

Sequence of KiSS-1 receptor (Homo sapiens) (Q969F8 whole entry, looked up): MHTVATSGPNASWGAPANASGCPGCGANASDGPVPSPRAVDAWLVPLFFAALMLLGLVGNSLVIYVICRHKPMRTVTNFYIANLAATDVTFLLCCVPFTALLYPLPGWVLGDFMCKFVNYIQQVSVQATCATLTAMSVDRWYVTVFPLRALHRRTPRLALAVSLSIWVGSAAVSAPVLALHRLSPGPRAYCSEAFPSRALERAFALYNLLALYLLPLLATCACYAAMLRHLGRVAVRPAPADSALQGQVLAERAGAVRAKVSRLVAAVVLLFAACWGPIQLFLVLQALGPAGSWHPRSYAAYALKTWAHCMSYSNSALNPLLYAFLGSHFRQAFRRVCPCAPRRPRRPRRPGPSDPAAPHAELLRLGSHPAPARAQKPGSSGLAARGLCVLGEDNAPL
Sequence of D(2) dopamine receptor (Homo sapiens) (P14416 whole entry, looked up): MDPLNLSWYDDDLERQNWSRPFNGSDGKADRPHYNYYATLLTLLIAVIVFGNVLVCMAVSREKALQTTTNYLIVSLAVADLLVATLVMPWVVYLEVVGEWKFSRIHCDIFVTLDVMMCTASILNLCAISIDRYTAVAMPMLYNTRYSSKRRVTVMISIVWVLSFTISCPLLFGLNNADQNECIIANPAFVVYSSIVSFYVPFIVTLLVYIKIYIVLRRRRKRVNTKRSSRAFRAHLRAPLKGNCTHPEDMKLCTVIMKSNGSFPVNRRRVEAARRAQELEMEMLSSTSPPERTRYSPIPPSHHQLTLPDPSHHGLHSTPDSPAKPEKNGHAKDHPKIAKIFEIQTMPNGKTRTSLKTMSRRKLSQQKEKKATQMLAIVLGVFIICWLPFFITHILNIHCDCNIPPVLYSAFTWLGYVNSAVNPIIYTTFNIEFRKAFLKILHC
Sequence of 5-hydroxytryptamine receptor 2A (Homo sapiens) (P28223 whole entry, looked up): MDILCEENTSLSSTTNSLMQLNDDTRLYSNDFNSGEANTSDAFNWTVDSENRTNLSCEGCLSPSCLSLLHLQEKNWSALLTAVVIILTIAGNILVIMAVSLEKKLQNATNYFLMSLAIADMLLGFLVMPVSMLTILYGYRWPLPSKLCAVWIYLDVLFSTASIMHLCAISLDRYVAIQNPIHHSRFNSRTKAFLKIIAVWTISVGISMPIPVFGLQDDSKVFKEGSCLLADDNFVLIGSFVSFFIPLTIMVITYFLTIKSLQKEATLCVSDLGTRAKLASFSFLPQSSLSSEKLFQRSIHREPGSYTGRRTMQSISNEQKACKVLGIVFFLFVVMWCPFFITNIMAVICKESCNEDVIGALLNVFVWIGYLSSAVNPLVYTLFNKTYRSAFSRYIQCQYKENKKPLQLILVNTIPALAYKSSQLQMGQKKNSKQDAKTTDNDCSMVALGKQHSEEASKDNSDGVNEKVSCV
Sequence of Muscarinic acetylcholine receptor M1 (Homo sapiens) (P11229 whole entry, looked up): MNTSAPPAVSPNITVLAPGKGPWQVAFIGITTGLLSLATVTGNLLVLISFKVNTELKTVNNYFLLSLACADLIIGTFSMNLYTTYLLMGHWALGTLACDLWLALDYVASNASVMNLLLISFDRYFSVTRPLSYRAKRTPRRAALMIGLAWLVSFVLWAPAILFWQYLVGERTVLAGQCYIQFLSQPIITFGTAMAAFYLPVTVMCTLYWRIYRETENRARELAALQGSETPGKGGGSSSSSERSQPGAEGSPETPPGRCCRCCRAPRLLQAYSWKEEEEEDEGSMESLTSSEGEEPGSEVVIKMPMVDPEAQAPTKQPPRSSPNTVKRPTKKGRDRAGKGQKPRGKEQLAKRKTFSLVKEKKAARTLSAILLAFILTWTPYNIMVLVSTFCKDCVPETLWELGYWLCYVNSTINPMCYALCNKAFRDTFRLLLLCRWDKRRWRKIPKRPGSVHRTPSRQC
Sequence of Beta-2 adrenergic receptor (Homo sapiens) (P07550 whole entry, looked up): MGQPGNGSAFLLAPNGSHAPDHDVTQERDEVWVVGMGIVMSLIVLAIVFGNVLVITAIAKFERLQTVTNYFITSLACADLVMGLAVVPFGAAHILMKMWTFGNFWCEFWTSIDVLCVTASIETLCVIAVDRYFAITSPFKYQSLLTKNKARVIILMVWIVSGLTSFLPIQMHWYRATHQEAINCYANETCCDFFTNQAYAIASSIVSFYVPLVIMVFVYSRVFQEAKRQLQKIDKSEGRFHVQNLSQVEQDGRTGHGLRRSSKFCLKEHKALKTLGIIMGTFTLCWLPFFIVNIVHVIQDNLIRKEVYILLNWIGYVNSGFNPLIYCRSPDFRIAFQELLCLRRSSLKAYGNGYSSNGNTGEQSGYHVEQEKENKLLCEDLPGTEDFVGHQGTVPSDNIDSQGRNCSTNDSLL
Sequence of Gonadotropin-releasing hormone receptor (Homo sapiens) (P30968 whole entry, looked up): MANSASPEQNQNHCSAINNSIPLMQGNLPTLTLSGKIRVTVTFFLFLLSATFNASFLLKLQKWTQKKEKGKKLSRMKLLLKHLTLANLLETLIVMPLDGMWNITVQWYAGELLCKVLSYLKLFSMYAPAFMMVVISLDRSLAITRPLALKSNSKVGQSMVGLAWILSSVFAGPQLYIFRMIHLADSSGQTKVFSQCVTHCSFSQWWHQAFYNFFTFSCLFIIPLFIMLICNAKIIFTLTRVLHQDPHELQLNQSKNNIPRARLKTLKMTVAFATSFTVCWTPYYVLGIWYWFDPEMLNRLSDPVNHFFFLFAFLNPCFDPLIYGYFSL

Row | Structure (SMILES) | Potency [1] | Potency [2] | Potency [3] | Potency [4] | Potency [5] | Potency [6] | Potency [7] | Potency [8] | Potency [9] | Potency [10] | Potency [11] | Potency [12] | Potency [13] | Potency [14] | Potency [15] | Potency [16] | Potency [17] | Potency [18] | Potency [19] | Potency [20]
1 | CCOP(=O)(OCC)Oc1ccc([N+](=O)[O-])cc1 | inactive | inactive | inactive | inactive | inactive | inactive | inactive | inactive | inactive | inactive | inactive | inactive | inactive | inactive | inactive | inactive | inactive |  |  | 
2 | CN(C)c1ccc(N(C)C)cc1 | inactive | 54.6 µM (active) | inactive | inactive | inactive | inactive | inactive | 365 nM (active) | inactive | inactive | inactive | inactive | inactive |  |  |  |  | inactive |  | 
3 | c1ccc(OP(Oc2ccccc2)Oc2ccccc2)cc1 | inactive | inactive | inactive | inactive | inactive | inactive | inactive | inactive |  | inactive | inactive | inactive |  |  |  | inactive | inactive | inactive |  | 
4 | COP(=O)(OC)C(O)C(Cl)(Cl)Cl (stereo not drawn) | inactive | 43.7 µM (active) and 61.1 µM (active) and inactive | inactive | inactive | inactive | inactive | inactive | inactive | inactive | inactive and 8.39 µM (active) | inactive | inactive | inactive | inactive |  | inactive | inactive | inactive | inactive | 
5 | Brc1ccc(Oc2ccccc2)cc1 | inactive | 35.2 µM (active) and inactive | inactive | inactive | inactive | inactive |  | inactive | inactive | inactive | inactive | inactive |  | inactive |  | inactive |  | inactive | inactive | 
6 | COP(=S)(OC)SCn1nnc2ccccc2c1=O | inactive | 53.4 µM (active) and 68.6 µM (active) | inactive | inactive | inactive | inactive | inactive | inactive | inactive | inactive | inactive | inactive |  | inactive | inactive | inactive | inactive |  | inactive | 
7 | CCBr | inactive | inactive | inactive | inactive | inactive | inactive | inactive | inactive | inactive | inactive | inactive | inactive | inactive | inactive | inactive | inactive | inactive |  | inactive | 
8 | CC(c1ccc(O)cc1)c1ccc(O)cc1 | inactive | 64.3 µM (active) and inactive | inactive | inactive | inactive | inactive | inactive | inactive | 38.2 µM (active) | inactive | inactive | 15.7 µM (active) and inactive | inactive | inactive |  | inactive | inactive | inactive | inactive | 
9 | CCN(N=O)C(N)=O | inactive | inactive | inactive | inactive | inactive | inactive |  | inactive |  | inactive | inactive | inactive | inactive | inactive | inactive | inactive | inactive | inactive |  | 
10 | CCOP(=S)(OCC)Oc1nc(Cl)c(Cl)cc1Cl | inactive | 27.4 µM (active) and 61.1 µM (active) | inactive | inactive | inactive | inactive | inactive | inactive | inactive | inactive | inactive | inactive | inactive |  | inactive |  | inactive |  |  | 
11 | Nc1ccccc1C(=O)OCC(O)CO (stereo not drawn) | inactive | inactive | inactive | inactive | inactive | inactive | inactive | inactive | inactive | inactive | inactive | inactive |  | inactive | inactive | inactive | inactive | inactive | inactive | 
12 | Nc1c(Oc2ccccc2)cc(O)c2c1C(=O)c1ccccc1C2=O | inactive | inactive | inactive | inactive | inactive | inactive | inactive | inactive | inactive | inactive | inactive | inactive | inactive | inactive |  | inactive | inactive | inactive | inactive | inactive
13 | C=CCN1CC[C@]23CCCC[C@H]2[C@H]1Cc1ccc(O)cc13 | inactive | inactive | inactive | inactive | inactive | inactive |  | inactive | inactive | inactive | inactive | inactive | inactive | inactive | inactive | inactive | inactive |  | inactive | inactive
14 | COP(=S)(OC)Oc1ccc([N+](=O)[O-])cc1 | inactive | inactive | inactive | inactive | inactive | inactive | inactive | inactive | inactive | inactive | inactive | inactive | inactive | inactive | inactive | inactive | inactive | inactive | inactive | 
15 | CC1OC(C)OC(C)O1 (stereo not drawn) | inactive | inactive | inactive | inactive | inactive |  | inactive | inactive | inactive |  | inactive | inactive | inactive | inactive | inactive | inactive | inactive | inactive | inactive | inactive
16 | NC(=O)c1cc([N+](=O)[O-])cc([N+](=O)[O-])c1 | inactive | inactive | inactive | inactive | inactive | inactive | inactive | inactive | inactive | inactive | inactive | 460 nM (active) | inactive | inactive | inactive | inactive | inactive |  | inactive | inactive
